# Numbering of substitutions follows the chain as printed.
# How the values were obtained:
# Assay in all cases: PBM; 200 nM protein, PBS
# Settings in all cases: dsDNA, one strand shown
# [1] = target: HOXC9 (Homo sapiens, UniProt P31274 178-260, K195R)
# [2] = target: HOXC9 (Homo sapiens, UniProt P31274 178-260)
# [3] = target: HOXC9 (Homo sapiens, UniProt P31274 178-260, R193K)
# [4] = target: HOXC9 (Homo sapiens, UniProt P31274 178-260, R222W)
# [5] = target: T1, VENTX (Homo sapiens, UniProt O95231 78-163)
# T1 sequence: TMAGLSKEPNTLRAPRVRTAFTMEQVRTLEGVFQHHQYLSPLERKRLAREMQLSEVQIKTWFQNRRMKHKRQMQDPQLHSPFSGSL
# [6] = target: T2, VENTX (Homo sapiens, UniProt O95231 78-163, Y115F)
# T2 sequence: T1 sequence with Y38F
# [7] = target: HOXA7 (Homo sapiens, UniProt P31268 116-202)
# HOXA7 (Homo sapiens, UniProt P31268 116-202), sequence (P31268 116-202): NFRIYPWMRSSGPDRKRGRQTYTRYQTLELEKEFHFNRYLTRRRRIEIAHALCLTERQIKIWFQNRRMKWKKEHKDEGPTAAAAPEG
# [8] = target: HOXC10 (Homo sapiens, UniProt Q9NYD6 254-340)
# HOXC10 (Homo sapiens, UniProt Q9NYD6 254-340), sequence (Q9NYD6 254-340): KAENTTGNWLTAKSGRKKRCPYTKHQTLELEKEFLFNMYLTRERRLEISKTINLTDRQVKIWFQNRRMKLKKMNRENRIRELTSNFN
# [9] = target: HOXC10 (Homo sapiens, UniProt Q9NYD6 254-340, K271E)
# HOXC10 (Homo sapiens, UniProt Q9NYD6 254-340, K271E), sequence (Q9NYD6 254-340 K271E): as the sequence (Q9NYD6 254-340) above, with K18E counted along it
# [10] = target: HOXA7 (Homo sapiens, UniProt P31268 116-202, W177C)
# HOXA7 (Homo sapiens, UniProt P31268 116-202, W177C), sequence (P31268 116-202 W177C): as the sequence (P31268 116-202) above, with W62C counted along it
# [11] = target: NKX3-2 (Homo sapiens, UniProt P78367 192-278, P234S)
# NKX3-2 (Homo sapiens, UniProt P78367 192-278, P234S), sequence (P78367 192-278 P234S): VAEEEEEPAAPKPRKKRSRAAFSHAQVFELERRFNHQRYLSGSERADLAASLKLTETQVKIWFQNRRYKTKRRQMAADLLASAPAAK
# [12] = target: NKX3-2 (Homo sapiens, UniProt P78367 192-278)
# NKX3-2 (Homo sapiens, UniProt P78367 192-278), sequence (P78367 192-278): as the sequence (P78367 192-278 P234S) above, with S43P counted along it
# [13] = target: HOXA2 (Homo sapiens, UniProt O43364 129-215, R185T)
# HOXA2 (Homo sapiens, UniProt O43364 129-215, R185T), sequence (O43364 129-215 R185T): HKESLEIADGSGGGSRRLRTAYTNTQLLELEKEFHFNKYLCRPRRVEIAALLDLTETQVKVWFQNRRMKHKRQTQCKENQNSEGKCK
# [14] = target: HOXA2 (Homo sapiens, UniProt O43364 129-215)
# HOXA2 (Homo sapiens, UniProt O43364 129-215), sequence (O43364 129-215): as the sequence (O43364 129-215 R185T) above, with T57R counted along it
# [15] = target: HOXA2 (Homo sapiens, UniProt O43364 129-215, R185K)
# HOXA2 (Homo sapiens, UniProt O43364 129-215, R185K), sequence (O43364 129-215 R185K): as the sequence (O43364 129-215 R185T) above, with T57K counted along it
# [16] = target: HOXA2 (Homo sapiens, UniProt O43364 129-215, Y150S)
# HOXA2 (Homo sapiens, UniProt O43364 129-215, Y150S), sequence (O43364 129-215 Y150S): as the sequence (O43364 129-215 R185T) above, with Y22S, T57R counted along it
# [17] = target: HOXB6 (Homo sapiens, UniProt P17509 132-218, K202E)
# HOXB6 (Homo sapiens, UniProt P17509 132-218, K202E), sequence (P17509 132-218 K202E): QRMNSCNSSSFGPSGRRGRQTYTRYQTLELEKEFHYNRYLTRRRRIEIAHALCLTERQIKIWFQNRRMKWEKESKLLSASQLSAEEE
# [18] = target: HOXB6 (Homo sapiens, UniProt P17509 132-218)
# HOXB6 (Homo sapiens, UniProt P17509 132-218), sequence (P17509 132-218): as the sequence (P17509 132-218 K202E) above, with E71K counted along it
# [19] = target: ALX4 (Homo sapiens, UniProt Q9H161 200-286)
# ALX4, sequence (Q9H161 200-286): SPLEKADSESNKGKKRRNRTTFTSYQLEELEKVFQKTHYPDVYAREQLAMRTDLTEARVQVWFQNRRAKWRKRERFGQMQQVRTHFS
# [20] = target: ALX1 (Homo sapiens, UniProt Q15699 118-204, L144V)
# ALX1 (Homo sapiens, UniProt Q15699 118-204, L144V), sequence (Q15699 118-204 L144V): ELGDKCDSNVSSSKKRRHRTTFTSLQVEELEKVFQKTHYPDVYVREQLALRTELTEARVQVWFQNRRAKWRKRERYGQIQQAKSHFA
# [21] = target: ALX1 (Homo sapiens, UniProt Q15699 118-204, L144R)
# ALX1 (Homo sapiens, UniProt Q15699 118-204, L144R), sequence (Q15699 118-204 L144R): as the sequence (Q15699 118-204 L144V) above, with V27R counted along it
# [22] = target: ALX1 (Homo sapiens, UniProt Q15699 118-204)
# ALX1 (Homo sapiens, UniProt Q15699 118-204), sequence (Q15699 118-204): as the sequence (Q15699 118-204 L144V) above, with V27L counted along it
# [23] = target: T3, NKX2-6 (Homo sapiens, UniProt A6NCS4 118-204, R150C)
# T3 sequence: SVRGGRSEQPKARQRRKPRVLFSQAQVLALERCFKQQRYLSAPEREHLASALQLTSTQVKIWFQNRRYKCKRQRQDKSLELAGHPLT
# [24] = target: T4, PAX4 (Homo sapiens, UniProt O43316 9-242, R200K)
# T4 sequence: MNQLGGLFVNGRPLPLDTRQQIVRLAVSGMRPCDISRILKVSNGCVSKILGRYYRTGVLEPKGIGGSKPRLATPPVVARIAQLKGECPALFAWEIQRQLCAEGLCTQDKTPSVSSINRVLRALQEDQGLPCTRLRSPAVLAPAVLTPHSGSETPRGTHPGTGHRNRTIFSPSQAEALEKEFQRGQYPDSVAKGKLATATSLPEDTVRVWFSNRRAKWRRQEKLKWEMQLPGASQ
# [25] = target: T5, PAX4 (Homo sapiens, UniProt O43316 9-242)
# T5 sequence: T4 sequence with K192R
# [26] = target: T6, PAX4 (Homo sapiens, UniProt O43316 9-242, R200Q)
# T6 sequence: T4 sequence with K192Q
# [27] = target: T7, PAX4 (Homo sapiens, UniProt O43316 9-242, F177V)
# T7 sequence: T4 sequence with F169V, K192R
# [28] = target: T8, PAX4 (Homo sapiens, UniProt O43316 9-242, F177Y)
# T8 sequence: T4 sequence with F169Y, K192R
# [29] = target: T9, PAX4 (Homo sapiens, UniProt O43316 9-242, R227W)
# T9 sequence: T4 sequence with K192R, R219W
# HOXC9 (Homo sapiens, UniProt P31274 178-260), sequence (P31274 178-260): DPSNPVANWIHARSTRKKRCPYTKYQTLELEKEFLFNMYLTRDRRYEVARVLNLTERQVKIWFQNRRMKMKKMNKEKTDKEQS
# HOXC9 (Homo sapiens, UniProt P31274 178-260, R222W), sequence (P31274 178-260 R222W): as the sequence (P31274 178-260) above, with R45W counted along it
# HOXC9 (Homo sapiens, UniProt P31274 178-260, R193K), sequence (P31274 178-260 R193K): as the sequence (P31274 178-260) above, with R16K counted along it
# HOXC9 (Homo sapiens, UniProt P31274 178-260, K195R), sequence (P31274 178-260 K195R): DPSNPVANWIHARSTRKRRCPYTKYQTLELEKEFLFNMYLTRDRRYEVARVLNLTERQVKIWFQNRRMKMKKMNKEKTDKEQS
sequence,measurement,setting,value
ACGCCATA,binding signal,[1],"11 upbm affinity estimate (log intensity, higher = more binding, comparable within an allelic series)"
same,binding signal,[2],"10.9 upbm affinity estimate (log intensity, higher = more binding, comparable within an allelic series)"
same,binding signal,[3],"11 upbm affinity estimate (log intensity, higher = more binding, comparable within an allelic series)"
same,binding signal,[4],"10.2 upbm affinity estimate (log intensity, higher = more binding, comparable within an allelic series)"
TATGAATA,binding signal,[5],"10.3 upbm affinity estimate (log intensity, higher = more binding, comparable within an allelic series)"
AATTGGAC,binding signal,[5],"10.1 upbm affinity estimate (log intensity, higher = more binding, comparable within an allelic series)"
same,binding signal,[6],"9.62 upbm affinity estimate (log intensity, higher = more binding, comparable within an allelic series)"
TTATGCAA,binding signal,[5],"9.95 upbm affinity estimate (log intensity, higher = more binding, comparable within an allelic series)"
CCAGCCCG,binding signal,[1],"9.66 upbm affinity estimate (log intensity, higher = more binding, comparable within an allelic series)"
same,binding signal,[2],"9.72 upbm affinity estimate (log intensity, higher = more binding, comparable within an allelic series)"
same,binding signal,[3],"9.7 upbm affinity estimate (log intensity, higher = more binding, comparable within an allelic series)"
same,binding signal,[4],"9.67 upbm affinity estimate (log intensity, higher = more binding, comparable within an allelic series)"
GATGATCA,binding signal,[5],"9.89 upbm affinity estimate (log intensity, higher = more binding, comparable within an allelic series)"
same,binding signal,[6],"9.51 upbm affinity estimate (log intensity, higher = more binding, comparable within an allelic series)"
CAGGTCCC,binding signal,[7],"8.47 upbm affinity estimate (log intensity, higher = more binding, comparable within an allelic series)"
same,binding signal,[8],"10 upbm affinity estimate (log intensity, higher = more binding, comparable within an allelic series)"
same,binding signal,[9],"10.1 upbm affinity estimate (log intensity, higher = more binding, comparable within an allelic series)"
same,binding signal,[10],"8.4 upbm affinity estimate (log intensity, higher = more binding, comparable within an allelic series)"
CCGGTACC,binding signal,[1],"9.7 upbm affinity estimate (log intensity, higher = more binding, comparable within an allelic series)"
same,binding signal,[2],"9.7 upbm affinity estimate (log intensity, higher = more binding, comparable within an allelic series)"
same,binding signal,[3],"9.72 upbm affinity estimate (log intensity, higher = more binding, comparable within an allelic series)"
same,binding signal,[4],"9.71 upbm affinity estimate (log intensity, higher = more binding, comparable within an allelic series)"
same,binding signal,[11],"10.5 upbm affinity estimate (log intensity, higher = more binding, comparable within an allelic series)"
same,binding signal,[12],"10.6 upbm affinity estimate (log intensity, higher = more binding, comparable within an allelic series)"
AACCAAAT,binding signal,[5],"10 upbm affinity estimate (log intensity, higher = more binding, comparable within an allelic series)"
same,binding signal,[13],"9.12 upbm affinity estimate (log intensity, higher = more binding, comparable within an allelic series)"
same,binding signal,[14],"9.13 upbm affinity estimate (log intensity, higher = more binding, comparable within an allelic series)"
ACTAAGCG,binding signal,[5],"10.2 upbm affinity estimate (log intensity, higher = more binding, comparable within an allelic series)"
CGTGATCA,binding signal,[5],"9.86 upbm affinity estimate (log intensity, higher = more binding, comparable within an allelic series)"
same,binding signal,[6],"9.57 upbm affinity estimate (log intensity, higher = more binding, comparable within an allelic series)"
TCCTTCGA,binding signal,[1],"9.75 upbm affinity estimate (log intensity, higher = more binding, comparable within an allelic series)"
same,binding signal,[2],"9.66 upbm affinity estimate (log intensity, higher = more binding, comparable within an allelic series)"
same,binding signal,[3],"9.72 upbm affinity estimate (log intensity, higher = more binding, comparable within an allelic series)"
same,binding signal,[4],"9.84 upbm affinity estimate (log intensity, higher = more binding, comparable within an allelic series)"
ATTTAGAC,binding signal,[7],"9.49 upbm affinity estimate (log intensity, higher = more binding, comparable within an allelic series)"
CACCGGTC,binding signal,[7],"8.56 upbm affinity estimate (log intensity, higher = more binding, comparable within an allelic series)"
same,binding signal,[8],"10 upbm affinity estimate (log intensity, higher = more binding, comparable within an allelic series)"
same,binding signal,[13],"7.38 upbm affinity estimate (log intensity, higher = more binding, comparable within an allelic series)"
same,binding signal,[15],"10.4 upbm affinity estimate (log intensity, higher = more binding, comparable within an allelic series)"
same,binding signal,[9],"9.92 upbm affinity estimate (log intensity, higher = more binding, comparable within an allelic series)"
same,binding signal,[16],"10.3 upbm affinity estimate (log intensity, higher = more binding, comparable within an allelic series)"
same,binding signal,[10],"8.34 upbm affinity estimate (log intensity, higher = more binding, comparable within an allelic series)"
same,binding signal,[14],"7.28 upbm affinity estimate (log intensity, higher = more binding, comparable within an allelic series)"
ATCACCAT,binding signal,[5],"10.3 upbm affinity estimate (log intensity, higher = more binding, comparable within an allelic series)"
GAGTCCGC,binding signal,[7],"8.56 upbm affinity estimate (log intensity, higher = more binding, comparable within an allelic series)"
same,binding signal,[8],"10.1 upbm affinity estimate (log intensity, higher = more binding, comparable within an allelic series)"
same,binding signal,[17],"9.05 upbm affinity estimate (log intensity, higher = more binding, comparable within an allelic series)"
same,binding signal,[9],"10.1 upbm affinity estimate (log intensity, higher = more binding, comparable within an allelic series)"
same,binding signal,[10],"8.39 upbm affinity estimate (log intensity, higher = more binding, comparable within an allelic series)"
same,binding signal,[18],"8.98 upbm affinity estimate (log intensity, higher = more binding, comparable within an allelic series)"
CTAACGCA,binding signal,[5],"9.98 upbm affinity estimate (log intensity, higher = more binding, comparable within an allelic series)"
same,binding signal,[19],"9.64 upbm affinity estimate (log intensity, higher = more binding, comparable within an allelic series)"
AGGGACCC,binding signal,[1],"9.58 upbm affinity estimate (log intensity, higher = more binding, comparable within an allelic series)"
same,binding signal,[2],"9.44 upbm affinity estimate (log intensity, higher = more binding, comparable within an allelic series)"
same,binding signal,[3],"9.63 upbm affinity estimate (log intensity, higher = more binding, comparable within an allelic series)"
same,binding signal,[4],"9.54 upbm affinity estimate (log intensity, higher = more binding, comparable within an allelic series)"
GAGAGCTC,binding signal,[1],"9.48 upbm affinity estimate (log intensity, higher = more binding, comparable within an allelic series)"
same,binding signal,[2],"9.56 upbm affinity estimate (log intensity, higher = more binding, comparable within an allelic series)"
same,binding signal,[3],"9.3 upbm affinity estimate (log intensity, higher = more binding, comparable within an allelic series)"
same,binding signal,[4],"9.65 upbm affinity estimate (log intensity, higher = more binding, comparable within an allelic series)"
AATAACCG,binding signal,[5],"10.1 upbm affinity estimate (log intensity, higher = more binding, comparable within an allelic series)"
AATGGGGA,binding signal,[5],"10.3 upbm affinity estimate (log intensity, higher = more binding, comparable within an allelic series)"
GGTGATAA,binding signal,[5],"10.3 upbm affinity estimate (log intensity, higher = more binding, comparable within an allelic series)"
CACGTTTA,binding signal,[5],"10.1 upbm affinity estimate (log intensity, higher = more binding, comparable within an allelic series)"
CGGCGTTC,binding signal,[7],"8.31 upbm affinity estimate (log intensity, higher = more binding, comparable within an allelic series)"
same,binding signal,[20],"6.29 upbm affinity estimate (log intensity, higher = more binding, comparable within an allelic series)"
same,binding signal,[21],"6.24 upbm affinity estimate (log intensity, higher = more binding, comparable within an allelic series)"
same,binding signal,[10],"8.26 upbm affinity estimate (log intensity, higher = more binding, comparable within an allelic series)"
same,binding signal,[11],"10.4 upbm affinity estimate (log intensity, higher = more binding, comparable within an allelic series)"
same,binding signal,[22],"6.31 upbm affinity estimate (log intensity, higher = more binding, comparable within an allelic series)"
same,binding signal,[12],"10.4 upbm affinity estimate (log intensity, higher = more binding, comparable within an allelic series)"
GCTATAAC,binding signal,[7],"9.4 upbm affinity estimate (log intensity, higher = more binding, comparable within an allelic series)"
same,binding signal,[20],"8.22 upbm affinity estimate (log intensity, higher = more binding, comparable within an allelic series)"
same,binding signal,[21],"8.11 upbm affinity estimate (log intensity, higher = more binding, comparable within an allelic series)"
same,binding signal,[10],"8.68 upbm affinity estimate (log intensity, higher = more binding, comparable within an allelic series)"
same,binding signal,[22],"8.21 upbm affinity estimate (log intensity, higher = more binding, comparable within an allelic series)"
CCAGCTGG,binding signal,[7],"8.23 upbm affinity estimate (log intensity, higher = more binding, comparable within an allelic series)"
same,binding signal,[13],"7.34 upbm affinity estimate (log intensity, higher = more binding, comparable within an allelic series)"
same,binding signal,[23],"9.68 upbm affinity estimate (log intensity, higher = more binding, comparable within an allelic series)"
same,binding signal,[15],"10.4 upbm affinity estimate (log intensity, higher = more binding, comparable within an allelic series)"
same,binding signal,[16],"10.5 upbm affinity estimate (log intensity, higher = more binding, comparable within an allelic series)"
same,binding signal,[10],"8.36 upbm affinity estimate (log intensity, higher = more binding, comparable within an allelic series)"
same,binding signal,[14],"7.34 upbm affinity estimate (log intensity, higher = more binding, comparable within an allelic series)"
GACGCTGC,binding signal,[7],"8.24 upbm affinity estimate (log intensity, higher = more binding, comparable within an allelic series)"
same,binding signal,[13],"6.99 upbm affinity estimate (log intensity, higher = more binding, comparable within an allelic series)"
same,binding signal,[15],"10.4 upbm affinity estimate (log intensity, higher = more binding, comparable within an allelic series)"
same,binding signal,[16],"10.4 upbm affinity estimate (log intensity, higher = more binding, comparable within an allelic series)"
same,binding signal,[10],"8.35 upbm affinity estimate (log intensity, higher = more binding, comparable within an allelic series)"
same,binding signal,[14],"7.11 upbm affinity estimate (log intensity, higher = more binding, comparable within an allelic series)"
CGTTGCTC,binding signal,[7],"8.49 upbm affinity estimate (log intensity, higher = more binding, comparable within an allelic series)"
same,binding signal,[24],"9.58 upbm affinity estimate (log intensity, higher = more binding, comparable within an allelic series)"
same,binding signal,[25],"9.38 upbm affinity estimate (log intensity, higher = more binding, comparable within an allelic series)"
same,binding signal,[26],"9.57 upbm affinity estimate (log intensity, higher = more binding, comparable within an allelic series)"
same,binding signal,[27],"9.52 upbm affinity estimate (log intensity, higher = more binding, comparable within an allelic series)"
same,binding signal,[28],"9.55 upbm affinity estimate (log intensity, higher = more binding, comparable within an allelic series)"
same,binding signal,[29],"9.55 upbm affinity estimate (log intensity, higher = more binding, comparable within an allelic series)"
same,binding signal,[10],"8.47 upbm affinity estimate (log intensity, higher = more binding, comparable within an allelic series)"
CATTATTA,binding signal,[7],"11.1 upbm affinity estimate (log intensity, higher = more binding, comparable within an allelic series)"
same,binding signal,[17],"10 upbm affinity estimate (log intensity, higher = more binding, comparable within an allelic series)"
same,binding signal,[10],"8.89 upbm affinity estimate (log intensity, higher = more binding, comparable within an allelic series)"

# — paper PMC11006913
